HEK293 viab: GF-AFC viability counterscreen for inhibitors of alpha-synuclein gene (SNCA) expression; HEK-293-SNCA-luc viability, GF-AFC fluorescence, 24 h; Potency, µM (titrated, usually from 57.1 µM), actives largely listed as cytotoxic; 150,000 compounds, 0.12% hits; AID 1671193, 2021; also: nearly all actives have a fitted effect of over 30% in size
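HEK-293-SNCA-luc cells (1500/well) plated 24 h, then exposed 24 h to a dilution series; GF-AFC added 30 min at 37C, fluorescence 405/540 nm; normalised to medium-only and DMSO wells, Hill fit.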
NIH3T3 tox: Cytotoxic Profiling in NIH 3T3 Cell Line of Diverse Libraries Using Quantitative High-Throughput Screening; NIH 3T3 viability, CellTiter-Glo ATP luminescence, 48-72 h; Potency, µM (highest dose often 96.7 µM), most hits filed as inhibitors; 94,000 compounds, 4.3% hits; also: nearly all actives have a fitted effect of over 55% in size
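Viability of NIH 3T3 cells after 48 or 72 hr compound treatment at 37 °C was assessed by CellTiter-Glo, with luminescence imaged following a 10 min room-temperature step.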
SNCA expr inh: Primary qHTS assay for inhibitors of alpha-synuclein gene (SNCA) expression | Potency, µM (series often up to 57.2 µM), actives largely listed as inhibitors | AID 1671194, 2021 | HEK-293 SNCA-luciferase knock-in, luminescence, 24 h | 140,000 compounds, 0.17% hits; also: nearly all actives have a fitted effect of over 45% in size
FLuc inh-1: Firefly luciferase inhibition profiling of diverse chemical library using quantitative high-throughput screening. Luciferin 4-monooxygenase (Photinus pyralis), P08659. purified P. pyralis luciferase, luminescence, biochemical. Potency, µM (titrated, usually from 115 µM), hits mostly inhibitors. 76,000 compounds, 2.5% hits. AID 1347043, 2019; also: nearly all actives have a fitted effect of over 65% in size
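Purified 10nM P. pyralis luciferase with 10uM D-luciferin and 10uM ATP in 50mM Tris acetate pH 7.5, 10mM Mg acetate, 0.01% Tween-20, 0.05% BSA. qHTS titration; luminescence read by CCD imager.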
HEK293 tox: Cytotoxic Profiling in HEK 293 Cell Line of Diverse Libraries Using Quantitative High-Throughput Screening. HEK 293 viability, ATP luminescence (CellTiter-Glo), 48-72 h. Potency, µM (doses to about 115 µM), most hits filed as inhibitors. 94,000 compounds, 6.6% hits. AID 1345083, 2018; also: nearly all actives have a fitted effect of over 60% in size
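ATP-coupled CellTiter-Glo luminescence served as viability read-out, recorded 10 min after reagent addition at room temperature. HEK 293 cells, 250 cells/well, had been incubated with pintool-transferred compound for 48 or 72 hr at 37 degree Celsius.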
hNpr1 antagonist: Natriuretic polypeptide receptor (hNpr1) antagonism - Primary qHTS; Atrial natriuretic peptide receptor 1 (Homo sapiens), P16066; HEK293 hNpr1 GloSensor cGMP, ANP-stimulated luminescence; Potency, µM (highest dose often 46.3 µM), actives largely listed as inhibitors; 76,000 compounds, 1.6% hits; AID 1347048, 2019; calls by dose curve; also: nearly all actives have a fitted effect of over 60% in size
Target sequence (P16066 whole entry, looked up): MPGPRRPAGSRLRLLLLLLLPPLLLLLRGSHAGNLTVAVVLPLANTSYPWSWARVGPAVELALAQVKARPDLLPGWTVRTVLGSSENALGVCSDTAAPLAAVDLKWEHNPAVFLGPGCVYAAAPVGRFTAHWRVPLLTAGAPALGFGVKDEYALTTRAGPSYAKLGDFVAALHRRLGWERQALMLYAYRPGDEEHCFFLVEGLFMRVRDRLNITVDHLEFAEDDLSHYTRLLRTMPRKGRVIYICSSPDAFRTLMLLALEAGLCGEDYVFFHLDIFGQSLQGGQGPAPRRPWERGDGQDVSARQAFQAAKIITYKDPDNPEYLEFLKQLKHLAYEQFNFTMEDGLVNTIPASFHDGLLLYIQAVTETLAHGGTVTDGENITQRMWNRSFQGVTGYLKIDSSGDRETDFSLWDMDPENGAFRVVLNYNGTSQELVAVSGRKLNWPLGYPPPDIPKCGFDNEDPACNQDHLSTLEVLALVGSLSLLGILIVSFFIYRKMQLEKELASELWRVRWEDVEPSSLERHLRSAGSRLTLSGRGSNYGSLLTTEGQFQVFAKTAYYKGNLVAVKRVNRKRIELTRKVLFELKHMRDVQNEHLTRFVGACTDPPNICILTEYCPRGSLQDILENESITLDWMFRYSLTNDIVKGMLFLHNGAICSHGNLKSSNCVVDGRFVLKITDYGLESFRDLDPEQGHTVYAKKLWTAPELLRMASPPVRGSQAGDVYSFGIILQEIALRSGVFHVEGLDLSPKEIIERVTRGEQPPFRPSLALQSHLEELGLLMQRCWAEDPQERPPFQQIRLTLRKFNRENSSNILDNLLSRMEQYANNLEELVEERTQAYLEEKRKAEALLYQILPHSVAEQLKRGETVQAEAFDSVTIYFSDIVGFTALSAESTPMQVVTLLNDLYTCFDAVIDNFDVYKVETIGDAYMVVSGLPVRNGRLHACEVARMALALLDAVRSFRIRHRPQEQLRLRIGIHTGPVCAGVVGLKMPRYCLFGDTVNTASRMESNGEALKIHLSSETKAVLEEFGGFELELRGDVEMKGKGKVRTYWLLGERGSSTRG
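HEK293 cells stably expressing human Npr1 and cGMP GloSensor pGS-40F, loaded 2 h with 2% GloSensor reagent, given compound 30 min at room temperature. Luminescence read before and 20 min after 0.1 nM hNppA.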
FLuc SDR no ATP: Firefly luciferase (FLuc-C-HiBiT) SDR gain of signal screen - without ATP. Purified FLuc-C-HiBiT, Nano-Glo HiBiT luminescence, no ATP. 1,300 compounds, 7.8% hits. shares compounds with FLuc inh-1. Potency, µM (series often up to 32.7 µM), most hits filed as activators; also: nearly all actives have a fitted effect of over 55% in size
FLuc SDR ATP: Firefly luciferase (FLuc-C-HiBiT) SDR gain of signal screen - plus ATP. purified FLuc-C-HiBiT + ATP, HiBiT complementation luminescence. 1,300 compounds, 8.7% hits. Potency, µM (top dose mostly 32.7 µM), actives largely listed as activators. AID 1963319, 2024. shares compounds with FLuc inh-1;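 also: signal reports ligand binding via conformational change of the enzyme rather than luciferase catalysis; nearly all actives have a fitted effect of over 55% in size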
FLuc inh-2: Firefly luciferase (FLuc-C-HiBiT) enzymatic inhibition screen - Functional assay. Potency, µM (doses to about 32.7 µM), hits mostly inhibitors. purified FLuc-C-HiBiT enzyme, luciferin luminescence. shares compounds with FLuc inh-1. 1,300 compounds, 42% hits; also: nearly all actives have a fitted effect of over 70% in size
A number is an active result; – = inactive; ? = inconclusive; · = no result given; [ ] = dose if it differs, or a comment. Only some compounds are listed: those with a hit (about 7.4% of all), similar ones and a draw of the others. Unless noted, calls follow the shape of the dose curve; as a rule, active = well fitted curve in the direction sought with a large enough effect; inconclusive = small, poorly fitted or top-dose-only effect, or another doubt; inactive = no such curve, though single readings can be large; an effect the other way counts as inactive or inconclusive.

SMILES	HEK293 viab	NIH3T3 tox	SNCA expr inh	FLuc inh-1	HEK293 tox	hNpr1 antagonist	FLuc SDR no ATP	FLuc SDR ATP	FLuc inh-2
Oc1cc(-c2nc3ccccc3s2)cc2c1OCCN(Cc1cccn1-c1ncccn1)C2	·	·	·	·	·	·	–	–	–
CC(=O)c1ccc(NS(=O)(=O)c2cccc(S(=O)(=O)c3ccc(Cl)cc3)c2)cc1	–	·	–	·	·	·	–	–	–
c1ccc(-c2cc(CC3(NCc4ccc5c(c4)OCO5)COC3)no2)nc1	–	–	–	–	–	–	·	·	·
COc1ccccc1-c1nc(C(=O)NCc2cccnc2)n2ccccc12	–	?	–	·	?	·	·	·	·
CN(C)[S+](=O)([O-])c1ccc2c(c1)OCCN(Cc1ccc(Cl)cn1)C2	–	?	–	–	?	–	·	·	·
Cc1c(-c2ccccc2F)[nH]c2ccc(CNC(=O)CCc3cc(=O)[nH]o3)cc12	–	?	?	2.8µM	–	–	–	–	9.9µM
Cc1cccc(C(C(=O)NCc2nn(C)c3ccc(C)cc23)N(C)C)c1 (stereo not given)	–	?	–	–	–	–	·	·	·
Oc1ccccc1CN1CCC(O)(c2csc(CN3CCc4ccccc4C3)n2)CC1	–	?	–	–	?	–	·	·	·
COc1cccc(C(=O)Nc2ccccc2-c2nc3ccccc3s2)c1	–	·	?	·	·	·	–	–	–
COc1ccccc1C(=O)NCc1c[nH]c2ncccc12	–	–	?	–	–	–	·	·	·
Cc1cnc(C2CCC2)n1CCN	–	–	–	–	–	–	·	·	·
CCCC(=O)Nc1cnc(-c2ccc(C)cc2)nc1	–	–	–	2µM	?	?	?	?	3.5µM
CN(C)C[C@@H]1CN(Cc2ccncc2)C[C@H]1NC(=O)C1CCOCC1	?	–	–	–	–	–	·	·	·
CCN(CC)S(=O)(=O)c1ccc2nc(NC(=O)c3cccnc3)sc2c1	–	·	–	·	·	·	–	–	?
O=C(Nc1cccc(Cl)c1)c1cc(-c2ccc3c(c2)OCCO3)on1	–	·	–	·	·	·	?	?	0.62µM
Cc1cccc(-c2noc([C@@H]3Cc4nc[nH]c4CN3Cc3cccc(C#N)c3)n2)c1	–	?	?	–	?	–	·	·	·
COc1nc2nc(CCc3ccccc3)n(C)c2cc1-c1cccc(NC(C)=O)c1	?	?	–	?	?	–	·	·	·
COc1cccc(-c2nc3cc(NC(=O)c4ccc(F)c(C#N)c4)ccc3s2)c1	·	·	·	·	·	·	–	–	–
CC1(CNC(=O)c2cnccn2)CCOCC1	–	–	–	–	–	–	·	·	·
O=C1CC2(CCN([S+](=O)([O-])c3ccccc3)C2)Nc2ccccc2N1 (stereo not given)	–	–	–	·	–	·	·	·	·
O=C(Nc1cnc(-c2ccccc2)nc1)C1CCCC1	–	–	?	1µM	?	10µM	?	?	2.5µM
COC(=O)C1CCN(c2csc3ccc(C)cc3c2=O)CC1	–	·	–	·	·	·	–	?	7.9µM
COc1cc(Cl)ccc1-c1ccc(COc2ccc3c(cnn3CCC(=O)O)c2)cc1	–	–	–	50µM	?	–	–	–	?
O=C(c1ccccc1)N1CCC2(CC1)Cc1ccccc1NC2=O	–	?	–	–	?	–	·	·	·
c1ccc(-c2noc(-c3ccc(OC4CNC4)cc3)n2)cc1	–	22µM	10µM	0.71µM	25µM	8.9µM	?	?	2.8µM
SMILES	HEK293 viab	NIH3T3 tox	SNCA expr inh	FLuc inh-1	HEK293 tox	hNpr1 antagonist	FLuc SDR no ATP	FLuc SDR ATP	FLuc inh-2
COc1ccc(F)cc1-c1ccc(C(=O)O)cc1	–	–	–	·	–	·	·	·	·
CC(=O)Nc1cccc(NC(=O)CSc2ccc(-c3sc(-c4ccccc4)nc3C)nn2)c1	?	·	–	·	·	·	·	·	·
COc1cccc(CNC(=O)N2c3ccccc3CC2c2noc(C3CCOCC3)n2)c1 (stereo not given)	–	–	–	5µM	–	–	–	–	?
Cc1ccc(OCC(=O)Nc2cccc(-c3nc4ccccc4s3)c2)cc1	–	·	–	·	·	·	–	–	9.9µM
COc1ccc(CN2CCC3(Cc4ccccc4NC3=O)C2)cc1 (stereo not given)	–	?	–	–	?	–	·	·	·
CC(C)(C)C1CCc2nc(NC(=O)c3cccc(Cl)c3)sc2C1 (stereo not given)	–	·	?	·	·	·	–	–	2.5µM
O=C(Nc1ccc(-c2nc3ccccc3s2)c(O)c1)c1ccc(Br)cc1	–	·	?	·	·	·	–	–	–
Cc1cc(Cl)ccc1Nc1ncncc1-c1nc(-c2ccccc2)no1	–	–	–	–	–	–	·	·	·
COc1cc(OC)c(NC(=O)Cn2c(SCc3ccccc3F)nc3cccnc32)cc1Cl	–	·	–	·	·	·	–	–	–
COc1ccc(Nc2n[nH]c(C(O)c3cccc(C(F)(F)F)c3)n2)cc1OC (stereo not given)	–	–	–	–	?	–	·	·	·
CN(C)C(=O)CN1C(=O)CO[C@H](c2ccc(NC(=O)c3ccc(F)c(Cl)c3)cc2)[C@H]1CO	–	–	–	–	–	–	·	·	·
CSc1ccc(/C=C/c2nc3ccccc3n2S(=O)(=O)c2cccc(Cl)c2)cc1	–	·	?	·	·	·	2µM	?	0.56µM
CCOc1ccccc1C(=O)Nc1cccc(-c2nc3ccccc3s2)c1	–	·	–	·	·	·	–	–	?
COc1ccc(-c2nc(C)c(CCNC(=O)c3cccs3)s2)cc1	–	·	–	·	·	·	–	–	?
O=C(O)CCNc1cc(N2CCc3ccccc3CC2)nc(-c2ccccn2)n1	–[12.5 µM]	·	–	·	·	·	·	·	·
COc1ccc(-c2nc3ccccc3s2)cc1NC(=O)c1ccc(F)cc1	–	·	–	·	·	·	–	–	–
Cc1ccc(N2CCN(C(=O)c3ccc(Cn4cccn4)o3)CC2=O)cc1	–	–	–	–	–	–	·	·	·
COc1ccc(NC(=O)Cn2c(SCc3ccc(F)cc3)nc3cccnc32)cc1OC	–	·	–	·	·	·	·	·	·
